Measurements taken from ChEMBL document CHEMBL1157539, “Thousands of chemical starting points for antimalarial lead identification” (Nature, 2010).

Assays:
Type in all cases: functional
Plasmodium falciparum [1] = test: GSK_TCMDC: Inhibition of Plasmodium falciparum 3D7 in whole red blood cells, using parasite LDH activity as an index of growth. Test compounds present at 2uM
Plasmodium falciparum [2] = test: GSK_TCMDC: Inhibition of Plasmodium falciparum Dd2 in whole red blood cells, using parasite LDH activity as an index of growth. Test compounds present at 2uM
HepG2 = test: GSK_TCMDC: Percent inhibition of human HepG2 cell line. Test compounds present at 10uM.

SMILES | Inhibition (Plasmodium falciparum [1]) [%] | Inhibition (Plasmodium falciparum [2]) [%] | Inhibition (HepG2) [%]
O=C(O[C@@H]1CN[C@H](C#Cc2cc3ncnc(Nc4ccc5c(cnn5Cc5cccc(F)c5)c4)c3s2)C1)N1CCCC1 | 86 | 56 | 9
Cc1cc(=O)c(-c2ccc(Oc3cccc(OC(F)(F)F)c3)cc2)c(C)[nH]1 | 97 | 96 | 13
Fc1ccc2c(NN=Cc3ccc(Cl)cc3)ccnc2c1 | 100 | 99 | 7
CC(=O)N(C)c1ccc(C(=O)Nc2cccc(-c3cccc(-c4nc5cccc(C)c5[nH]4)c3)c2)cc1 | 89 | 30 | 11
O=C(/C=C/c1ccccc1Cl)Nc1ccc(Br)c(OCCN2CCN(CCN3CCCC3)CC2)c1.O=C(O)C(=O)O | 99 | 89 | 26
O=C(Nc1cc(C(F)(F)F)cc(C(F)(F)F)c1)Nc1cc(C(F)(F)F)cc(C(F)(F)F)c1 | 97 | 100 | 5
CN(Cc1ccc(NC(=O)CCC2CCN(C(=O)/C=C/c3ccc(Cl)c(Cl)c3)CC2)cc1)C1CCOCC1 | 94 | 2 | 10
O=C(Nc1ccc(Cl)c(Cl)c1)Nc1cc(C(F)(F)F)ccc1Cl | 100 | 85 | 0
COc1ccc(-c2ccc(NC(=O)c3cccc(Cl)c3)cc2)cc1CN1CCCN(C)CC1.O=C(O)C(F)(F)F | 95 | 50 | 48
Cc1cc(Nc2ccc(O)cc2)nc2cccc(O)c12 | 99 | 28 | 22
FC(F)(F)c1cccc(CNCC2CCN(CC3CCCCC3)CC2)c1.O=C(O)C(F)(F)F | 100 | 24 | 21
N#Cc1ccc(N2CCN(Cc3cccc(-c4ccc(-c5nc6cc(C(F)(F)F)ccc6[nH]5)s4)c3)CC2)nc1.O=C(O)C(F)(F)F | 96 | 52 | 31
Fc1cccc(COc2ccc(Nc3ncnc4ccc(C#C[C@H]5CCCN5)cc34)cc2Cl)c1 | 91 | 26 | 7
CN(C)Cc1cccc(-c2cnc(N)c(-c3nc4cc(S(C)(=O)=O)ccc4[nH]3)c2)c1.O=C(O)C(F)(F)F | 100 | 61 | 27
Cc1ccc(-c2ccc(Cl)cc2Oc2cnc(N)nc2N)o1 | 100 | 3 | 15
Cl.O=C(Nc1cc(Cl)cc(Cl)c1)c1cnn(-c2ccc(F)cc2)c1C1CCNCC1 | 90 | 0 | 13
COc1ccc2nccc([C@@H](O)CN3CCC(NCc4cc5c(F)ccc(F)c5[nH]4)CC3)c2n1.CS(=O)(=O)O | 100 | 76 | 22
COc1ccc(CNC2Cc3ccccc3C2)cc1-c1ccc(OC)c(S(=O)(=O)NCCN2CCCC2)c1.O=C(O)C(F)(F)F | 100 | 97 | 31
Cc1ccc(C2CCN(CCCCNC(=O)c3ccc(-c4ccc(C(F)(F)F)cc4)cc3)CC2)c(O)c1 | 100 | 49 | 92
O=C(Nc1cccc(CN2CCCN(CC3CC3)CC2)c1)c1ccc(-c2ccccc2)cc1.O=C(O)C(F)(F)F | 96 | 5 | 15
CC1N=C(N)N=C(N)N1OCc1ccccc1.Cl (stereo not given) | 94 | 72 | 62
O=C(NC1CCC(N2CCC(O)(c3ccc(F)cc3)CC2)CC1)c1cc2ccccc2[nH]1 (stereo not given) | 94 | 8 | 9
C=Cc1sc(CNCCCNc2cc(=O)c3ccccc3[nH]2)c(C)c1Br | 94 | 35 | 0
COc1ccc(-c2ccc(CNCc3ccsc3)cc2)cc1S(=O)(=O)NCCN1CCCC1.O=C(O)C(F)(F)F | 94 | 30 | 22
CCN(CC)CCN(Cc1ccc(-c2ccc(C(F)(F)F)cc2)cc1)C(=O)Cn1c(CCc2cc(F)cc(F)c2F)nc(=O)c2ccccc21.O=C(O)C(O)C(O)C(=O)O | 100 | 77 | 36
CCNc1cc(CCCC(=O)OCC)nc(Nc2ccc(C)cc2)n1.O=C(O)C(F)(F)F | 100 | 63 | 17
Cn1nccc1C(=O)NCCNCc1ccc(-c2ccc(-c3nc4cc(F)ccc4[nH]3)cc2)cc1.O=C(O)C(F)(F)F | 100 | 98 | 28
O=C(Cc1ccccc1)NC1(c2ccccc2)CCN(CCc2c[nH]c3ccc(F)cc23)CC1 | 87 | 62 | 29
c1ccc(Oc2ccc(Nc3ccnc4cc(-c5csc(CN6CCCCC6)n5)ccc34)cc2)nc1 | 100 | 95 | 22
COc1ccc(C(=O)COc2cccc(/C=C/C(=O)O)c2)cc1OC | 84 | 28 | 44
